Screening data from PubChem.
EphB4 ephrin blk = antagonists of human EphB4-ephrin-B2 interaction; P54760; EphB4 LBD / TNYL-RAW-Alexa532 peptide, fluorescence polarization; inhibition, % at 7 µM; 0.15% of 97,000 active;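 active means inhibition above the screen-wide mean inhibition plus 3 SD, cut at about 15% in these data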;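 further: 0% = DMSO wells and 100% = excess unlabeled TNYL-RAW peptide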
hDAT+cocaine = modulates human dopamine transporter uptake under cocaine; Q01959; LLC-PK1 hDAT cells, [14C]-dopamine uptake with cocaine IC80; actives deviate in either direction; B-score at 10 µM; 1.3% of 110,000 active;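 active means Z score or B-score, a plate-position-corrected score, falls beyond the plate's 99.7% confidence bounds, in either direction; inactive means both scores lie inside the 99.7% bounds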;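 further: scored against the spread of the other compound wells on the same plate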
D1 mod = D1 dopamine receptor (human) allosteric modulation | P21728 | HEK293 D1, CRE-luciferase, dopamine EC30 potentiation; actives deviate in either direction | B-score at 10 µM | 5.9% of 58,000 active | AID 641;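 active means luminescence count or its row- and column-corrected plate score outside the 99.7% band of the plate's sample wells, on either side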
Target sequence (P21728 whole entry, looked up): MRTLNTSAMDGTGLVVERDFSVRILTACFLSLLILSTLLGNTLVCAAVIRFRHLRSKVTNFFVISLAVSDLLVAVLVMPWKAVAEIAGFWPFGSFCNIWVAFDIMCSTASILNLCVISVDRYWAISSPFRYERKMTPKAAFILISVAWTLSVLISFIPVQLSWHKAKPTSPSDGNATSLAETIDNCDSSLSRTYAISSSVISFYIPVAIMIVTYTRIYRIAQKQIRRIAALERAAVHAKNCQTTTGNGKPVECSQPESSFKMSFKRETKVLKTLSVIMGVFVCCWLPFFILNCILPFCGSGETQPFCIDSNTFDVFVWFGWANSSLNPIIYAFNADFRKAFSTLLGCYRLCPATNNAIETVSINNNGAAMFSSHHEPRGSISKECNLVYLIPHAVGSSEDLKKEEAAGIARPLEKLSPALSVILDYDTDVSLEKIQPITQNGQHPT
D1 PAM confirm = D1 receptor (human) allosteric modulation, confirmed; HEK293 D1 CRE-luciferase, dopamine EC30 potentiation; stronger effect = higher value; shares compounds with D1 mod; 88% of 2,200 active; AID 642; luminescence at 10 µM;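 active means luminescence in either of two replicates above the same-plate mean plus 3 SD of the low-dose dopamine control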
D1 no dopamine = activates D1 CRE-luciferase signal without dopamine present. shares compounds with D1 mod. HEK293 D1 CRE-luciferase, luminescence, no dopamine; stronger effect = higher value. luminescence at 10 µM. 0.8% of 1,900 active. AID 646; in the data active means luminescence above about 3900
Isoprot counter = alters isoproterenol CRE-luciferase response in HEK293 cells | shares compounds with D1 mod | HEK293 D1 CRE-luciferase, isoproterenol EC30 counter-screen | calls only at 10 µM | 63% of 2,200 active;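 active means luminescence in either replicate above plate mean of wells with a partly effective reference agonist dose plus 3 SD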;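 further: isoproterenol raises cAMP through native beta-adrenoceptor Gs so signal bypasses D1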
Numbers without * were called inactive; i = inactive; / = not tested or not shown; + = active, no number. This excerpt belongs to a sample that is enriched for hits.

SMILES	EphB4 ephrin blk	hDAT+cocaine	D1 mod	D1 PAM confirm	Isoprot counter	others
CN(C)C(=O)NC(Nc1ccc(Cl)cc1Cl)C(Cl)(Cl)Cl (stereo unspecified)	-5	-0.49	/	/	/
CC(C)(C)OC(=O)N1CCC2(CC1)Oc1ccc(Cl)cc1C(=O)C21CC(c2ccc(Cl)cc2)=NO1 (stereo unspecified)	/	0.02	/	/	/
Cc1cc(C)n(-c2nc3c(c(=O)[nH]c(=O)n3C)n2Cc2ccccc2)n1	0	-0.19	7.9*	11052*	+	D1 no dopamine=1636
CCC(C)(C(=O)NC1CCCC1)N(Cc1ccco1)C(=O)c1ccc2c(c1)OCO2 (stereo unspecified)	2	-0.67	4.9*	4332	i	D1 no dopamine=1468
Cc1ccc(NC(=O)CSc2nc3ccccc3c(=O)n2CCCN2CCCCC2)cc1C	0	2.4	/	/	/
CCOc1ccc(N(CC(=O)NCC2CCCO2)S(=O)(=O)c2ccc(SC)cc2)cc1 (stereo unspecified)	-10	0.73	/	/	/
CCC(=O)N1CCc2cc(OC)c(OC)cc2C1COc1ccc(C(=O)OC)cc1 (stereo unspecified)	1	0.22	15*	20996*	+	D1 no dopamine=3492
Cc1noc(C)c1CSc1nc2sc(C)c(C)c2c(=O)n1C1CCCC1	0	-0.99	10*	13364*	+	D1 no dopamine=1472
CC(C)(C)C(=O)NC1CCN(S(=O)(=O)c2ccc(C(F)(F)F)cc2)CC1	-3	0.1	/	/	/
CCCN1C(=O)c2ccccc2NC1c1ccc(OC)cc1O (stereo unspecified)	3	0.082	4.4*	4884	i	D1 no dopamine=1664
CC(=O)c1ccc(OCC(C)C)c(CN2CCCCC2)c1	-2	-0.77	0.3	/	/
COc1ccc(NC(=O)c2cc([N+](=O)[O-])nn2Cc2ccccc2)c(C)c1	3	0.22	/	/	/
O=C(Nc1ccccc1C(F)(F)F)N1CCN(c2ccc3nnc(-c4ccc(F)cc4)n3n2)CC1	/	1.8	3.9*	7116*	+	D1 no dopamine=1528
COc1ccc(-c2ccnc3nc(N4CCN(c5ccccc5)CC4)nn23)cc1	-2	0.14	/	/	/
CCCN1Cc2cccc(C(=O)NCc3cccs3)c2C1=O	5	0.46	18*	24472*	+	D1 no dopamine=1580
CCOC(=O)c1cc(C(C)(C)C)oc1CNC(=O)c1c(C)oc2c1CCCC2	-13	-0.8	/	/	/
O=C(c1ccccc1Cl)N1CCCC(c2nc3c(nnn3Cc3ccccc3)c(=O)[nH]2)C1 (stereo unspecified)	-1	1.8	1.4	/	/
N#Cc1nc(-c2cccs2)oc1NCc1ccc2c(c1)OCO2	6	0.14	16*	19192*	+	D1 no dopamine=1548
O=S(=O)(Nc1nc2ccccc2nc1NCC1CCCO1)c1cccs1 (stereo unspecified)	-1	1.1	8.6*	15576*	+	D1 no dopamine=2020
Cc1nn(C)c(C)c1/C=N/NC(=O)c1csc2ccccc12	2	0.45	/	/	/
CCCc1noc2c1/C(=N\O)CC(c1ccccc1)C2 (stereo unspecified)	7	-1.3	/	/	/
NS(=O)(=O)c1ccc(CCNC(=O)[C@@H]2CCCN2S(=O)(=O)c2ccccc2F)cc1	-3	0.0044	/	/	/
CCOC(=O)C1CCN(C(=O)C2CCN(S(=O)(=O)c3cccc4cccnc34)CC2)CC1	-1	0.59	/	/	/
Cc1ccc(CC(=O)Nc2nc3c(s2)CCCC3)cc1	-2	0.81	/	/	/
CCn1nc(NC(=O)c2ccco2)c2cc3ccccc3nc21	-1	0.84	14*	12332*	+	D1 no dopamine=1428
SMILES	EphB4 ephrin blk	hDAT+cocaine	D1 mod	D1 PAM confirm	Isoprot counter	others
Cc1ccc2nc(NCC(=O)O)nc(-c3ccccc3)c2c1	-4	0.078	/	/	/
COC(=O)c1ccc(OC)c(CSc2nnc(COc3ccc(OC)cc3)o2)c1	/	-0.011	6.4*	5284	i	D1 no dopamine=1456
CCO[C@H]1OC(C(=O)O)=C[C@@H](c2ccc3c(c2)OCO3)[C@@H]1CCCO	/	-0.55	/	/	/
Cc1ccc(-c2cc(-c3ccc(F)cc3)nc(N)c2C#N)o1	7	0.36	15*	26016*	+	D1 no dopamine=2012
Cc1cccc(NC(=S)NN(Cc2ccccc2)c2ccccc2)c1C	3	0.48	/	/	/
Cn1c(=O)c2c(nc(NCc3ccco3)n2CC(O)COc2ccccc2)n(C)c1=O (stereo unspecified)	-1	/	-1.2	/	/
CC(C)(C)[C@H]1C=C(C(=O)NCc2nc3ccccc3[nH]2)O[C@@H](OCc2ccc(CO)cc2)C1	/	0.85	/	/	/
COC(=O)c1sccc1NC(=O)c1cc(-c2ccc(C)cc2C)nc2ccccc12	-4	-0.87	/	/	/
Oc1ccc(Nc2nc(-c3ccc4ccccc4c3)cs2)cc1	-1	0.74	/	/	/
O=C1NC(=Nc2cccc(Cl)c2)SC1Cc1cccc(Cl)c1Cl (stereo unspecified)	6	-0.25	/	/	/
CC(=O)OCc1c(C(F)(F)F)nn(C)c1SCc1ccc(Cl)cc1	7	-1	/	/	/
O=C(NCCCN1CCCC1)c1ccc(CS(=O)(=O)c2ccc(Br)cc2)o1	7	/	-0.46	/	/
CCOc1cc2c(C#N)c(N3CCOCC3)nc(N)c2c(N)n1	/	1.2	12*	11932*	+	D1 no dopamine=1728
N#Cc1cccc(-c2nnc(SCc3ccccc3C#N)o2)c1	-5	1.1	2.7*	5456	+	D1 no dopamine=1604
COc1cc(C2C(C#N)=C(N)OC3=C2C(=O)CCC3)ccc1OC(=O)N1CCOCC1 (stereo unspecified)	5	0.24	0.24	/	/
COC(=O)c1c(NC(=O)Cc2cccs2)sc(C)c1C	/	-0.93	15*	11876*	+	D1 no dopamine=1564
Cc1ccc(OCC(O)CNC(=O)c2ccccc2C(=O)O)cc1 (stereo unspecified)	1	-0.29	/	/	/
Cc1occc1-c1nnc(SCC(=O)Nc2nc3ccccc3s2)o1	3	0.1	/	/	/
CCn1cc(C(=O)Nc2cccc(C(=O)OC)c2)c(=O)c2ccc(C)nc21	/	1.6	0.17	/	/
Cc1c(Cl)cccc1NC(=S)NN1CCOCC1	-1	2.2	/	/	/
COc1ccc(-c2nnc(SCC(=O)N3CCCc4ccccc43)o2)cc1OC	2	-0.41	16*	19988*	+	D1 no dopamine=1836
CCN(CC)c1ccc(C2C3CCCCC3(O)CCN2CC(=O)N2CCCCC2)cc1 (stereo unspecified)	4	-7.9*	-0.78	/	/
O=C(COC(=O)c1ccncc1)Nc1cc(Cl)c(Cl)cc1Cl	1	/	/	/	/
Cc1cccc(-n2ncc3c(NCc4ccccc4)ncnc32)c1	/	2	-0.79	/	/
CC(/C=C/c1ccco1)=N/NC(=O)Cc1cccs1	9	-0.98	/	/	/
C#CCNc1nc(CC)nc2c1nnn2Cc1ccccc1F	2	1.2	5.9*	15288*	+	D1 no dopamine=1616
Cc1c(NC(=O)C(C)OC(=O)[C@@H](NC(=O)c2ccccc2)C(C)C)c(=O)n(-c2ccccc2)n1C (stereo partly specified)	-1	0.13	/	/	/
Cc1ccc(N2C(=O)N(CC(=O)C(C)(C)C)c3ccccc3S2(=O)=O)cc1	/	-1.3	/	/	/
O=C(O)c1ccccc1NS(=O)(=O)c1ccc2c3c(cccc13)C(=O)N2	/	-1.3	-1.6	/	/
